Assay results taken from PubChem BioAssay (EPA / NIEHS).
Values joined by “and” are separate entries in the source; they are usually repeats but may differ in a detail not shown here. Equal values may be shown once. Records with an inconclusive call do not appear. Active and inactive are the calls of the source. How the source made its calls, unless noted: active means hit-call score of the fitted dose curve at least 0.9, where 1 is the maximum; inconclusive means response in the unintended direction; inactive means score below 0.9.

Target: Cytochrome P450 2C19 (Homo sapiens) (UniProt P33261)
Test: NVS_ADME_hCYP2C19: NovaScreen (NVS) CYP450-related Enzyme Activity (ADME) Assay for human CYP2C19 (AID 2283113);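 on AC50: potency for inhibition seen as loss of fluorescent signal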
Method in brief: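 Biochemical CYP2C19 inhibition screen: insect-cell recombinant protein plus fluorescent substrate, 1 h, fluorescence intensity. Acetonitrile defined baseline activity. Single 10 uM concentration in duplicate, with concentration-response follow-up for actives.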

| Structure (SMILES) | outcome | AC50 |
| --- | --- | --- |
| O=C1c2ccccc2C(=O)N1SC(Cl)(Cl)Cl | inactive | – |
| COP(=S)(OC)Oc1ccc(SC)c(C)c1 | – | 2.45 µM (active) |
| Cc1[nH]c(=O)n(C(C)(C)C)c(=O)c1Cl | – | 6.8 µM (active) |
| CCOC1Oc2ccc(OS(C)(=O)=O)cc2C1(C)C (stereo not drawn) | – | 3.56 µM (active) |
| CC(C)N(C(=O)COc1nnc(C(F)(F)F)s1)c1ccc(F)cc1 | – | 1.05 µM (active) |
| COP(=S)(OC)Oc1ccc([N+](=O)[O-])cc1 | – | 0.25 µM (active) |
| CN1CSC(=S)N(C)C1 | – | 10 µM (active) |
| CCN(CC)C(=O)SCc1ccc(Cl)cc1 | – | 10 µM (active) |
| CC1(C)C(C=C(Cl)Cl)C1C(=O)OC(C#N)c1ccc(F)c(Oc2ccccc2)c1 (stereo not drawn) | – | 13.5 µM (active) |
| CCOCN(C(=O)CCl)c1c(C)cccc1CC | – | 5.09 µM (active) |
| O=C(O)CCCOc1ccc(Cl)cc1Cl | – | 12.1 µM (active) |
| Oc1ccc(Cl)cc1Cc1ccccc1 | – | 3.27 µM (active) [middle of 7 runs] |
| O=S(=O)(O)C(F)(F)C(F)(F)C(F)(F)C(F)(F)C(F)(F)C(F)(F)C(F)(F)C(F)(F)F | – | 5.18 µM (active) [middle of 5 runs] |
| CC[C@H](C)[C@H]1O[C@]2(C=C[C@@H]1C)C[C@@H]1C[C@@H](C/C=C(\C)[C@@H](O[C@H]3C[C@H](OC)[C@@H](O[C@H]4C[C@H](OC)[C@@H](O)[C@H](C)O4)[C@H](C)O3)[C@@H](C)/C=C/C=C3\CO[C@@H]4[C@H](O)C(C)=C[C@@H](C(=O)O1)[C@]34O)O2 (tested in a mixture with another compound) | – | 6.36 µM (active) |
| CCCN(CCOc1c(Cl)cc(Cl)cc1Cl)C(=O)n1ccnc1 | – | 0.0245 µM (active) |
| CC(C)(C)C(O)C(Oc1ccc(Cl)cc1)n1cncn1 (stereo not drawn) | – | 1.29 µM (active) and 1.71 µM (active) and 1.18 µM (active) |
| COC(=O)c1ccccc1S(=O)(=O)NC(=O)Nc1nc(C)nc(OC)n1 | – | 5 µM (active) |
| C[C@H]1[C@H](c2ccc(Cl)cc2)SC(=O)N1C(=O)NC1CCCCC1 | – | 7.38 µM (active) |
| O=S1OCC2C(CO1)C1(Cl)C(Cl)=C(Cl)C2(Cl)C1(Cl)Cl (stereo not drawn) | – | 1.64 µM (active) |
| N#Cc1c(Cl)c(Cl)c(Cl)c(C#N)c1Cl | inactive | – |
| O=C(O)COc1ccc(Cl)cc1Cl | – | 10 µM (active) |
| CCC(C)(NC(=O)c1cc(Cl)c(C)c(Cl)c1)C(=O)CCl (stereo not drawn) | inactive | – |
| CNC(=O)CSP(=S)(OC)OC | – | 2.73 µM (active) |
| COc1nn(CSP(=S)(OC)OC)c(=O)s1 | – | 0.124 µM (active) |
| CC(C)(C)C(O)/C(=C\c1ccc(Cl)cc1Cl)n1cncn1 (stereo not drawn) | – | 0.00727 µM (active) |

Target: rat CYP2A1, Cyp2a1 (gene 24894) (UniProt P11711)
Test: NVS_ADME_rCYP2A1: NovaScreen (NVS) CYP450-related Enzyme Activity (ADME) Assay for rat CYP2A1 (AID 2283114; active means hit-call score of the fitted dose curve at least 0.9, where 1 is the maximum; inactive means score below 0.9)
Method in brief: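 Cell-free fluorescence enzyme-activity read on recombinant rat CYP2A1, taken 0.75 h post-dosing. Compounds were screened in duplicate at 10 uM, then hits tested in concentration series (max 20 uM); inhibition scored relative to acetonitrile baseline.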

rat CYP2A1, Cyp2a1 (gene 24894), sequence (P11711 whole entry, looked up): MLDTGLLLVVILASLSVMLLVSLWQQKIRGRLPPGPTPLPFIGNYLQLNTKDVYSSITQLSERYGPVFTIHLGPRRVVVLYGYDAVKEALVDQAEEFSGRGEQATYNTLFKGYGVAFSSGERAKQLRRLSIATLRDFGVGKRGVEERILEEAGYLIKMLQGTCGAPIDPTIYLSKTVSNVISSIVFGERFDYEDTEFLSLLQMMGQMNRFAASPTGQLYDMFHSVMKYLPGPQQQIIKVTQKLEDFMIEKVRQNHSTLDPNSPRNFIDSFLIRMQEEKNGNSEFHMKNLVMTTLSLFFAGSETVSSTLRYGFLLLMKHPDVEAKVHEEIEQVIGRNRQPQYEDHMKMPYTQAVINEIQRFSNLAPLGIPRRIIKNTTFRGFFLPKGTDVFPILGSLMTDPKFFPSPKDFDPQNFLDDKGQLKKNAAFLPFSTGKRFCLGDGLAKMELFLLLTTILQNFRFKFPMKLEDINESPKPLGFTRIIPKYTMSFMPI

| Structure (SMILES) | AC50 |
| --- | --- |
| COP(=S)(OC)Oc1ccc(SC)c(C)c1 | 5.64 µM (active) |
| O=C(Nc1ccccc1)Nc1cnns1 | 6.13 µM (active) |
| CC(C)N(C(=O)COc1nnc(C(F)(F)F)s1)c1ccc(F)cc1 | 10 µM (active) |
| COP(=S)(OC)Oc1ccc([N+](=O)[O-])cc1 | 7.12 µM (active) |
| Oc1ccc(Cl)cc1Cc1ccccc1 | 5.61 µM (active) |
| CC[C@H](C)[C@H]1O[C@]2(C=C[C@@H]1C)C[C@@H]1C[C@@H](C/C=C(\C)[C@@H](O[C@H]3C[C@H](OC)[C@@H](O[C@H]4C[C@H](OC)[C@@H](O)[C@H](C)O4)[C@H](C)O3)[C@@H](C)/C=C/C=C3\CO[C@@H]4[C@H](O)C(C)=C[C@@H](C(=O)O1)[C@]34O)O2 (tested in a mixture with another compound) | 12.7 µM (active) |
| CCCN(CCOc1c(Cl)cc(Cl)cc1Cl)C(=O)n1ccnc1 | 0.512 µM (active) |
| CC(C)(C)C(O)C(Oc1ccc(Cl)cc1)n1cncn1 (stereo not drawn) | 3.66 µM (active) |
| CC(C)(C)C(O)/C(=C\c1ccc(Cl)cc1Cl)n1cncn1 (stereo not drawn) | 0.477 µM (active) |

Target: rat CYP1A2, Cyp1a2 (gene 24297) (UniProt P04799)
Test: NVS_ADME_rCYP1A2: NovaScreen (NVS) CYP450-related Enzyme Activity (ADME) Assay for rat CYP1A2 (AID 2283115)
Method in brief: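 Primary testing ran in duplicate at 10 uM, with actives re-tested across concentration series. Fluorescence intensity from substrate turnover by recombinant protein, measured 1 hour post-dosing, with signal loss scored against acetonitrile vehicle.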

rat CYP1A2, Cyp1a2 (gene 24297), sequence (P04799 whole entry, looked up): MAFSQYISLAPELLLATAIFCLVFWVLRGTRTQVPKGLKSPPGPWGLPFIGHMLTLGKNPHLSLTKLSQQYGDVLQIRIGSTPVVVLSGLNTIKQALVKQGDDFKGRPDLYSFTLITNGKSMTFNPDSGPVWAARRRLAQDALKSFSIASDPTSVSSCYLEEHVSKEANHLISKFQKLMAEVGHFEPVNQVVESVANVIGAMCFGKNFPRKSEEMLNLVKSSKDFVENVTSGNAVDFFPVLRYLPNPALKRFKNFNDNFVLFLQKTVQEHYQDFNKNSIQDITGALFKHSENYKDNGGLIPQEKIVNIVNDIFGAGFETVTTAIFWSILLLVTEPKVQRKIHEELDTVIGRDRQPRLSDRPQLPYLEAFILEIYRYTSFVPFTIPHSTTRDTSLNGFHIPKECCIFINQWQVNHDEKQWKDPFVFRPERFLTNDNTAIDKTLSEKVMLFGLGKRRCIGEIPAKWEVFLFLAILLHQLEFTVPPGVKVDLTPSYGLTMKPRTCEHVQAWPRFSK

| Structure (SMILES) | outcome |
| --- | --- |
| O=C(Nc1ccccc1)Nc1cnns1 | inactive |
| COP(=S)(OC)Oc1ccc([N+](=O)[O-])cc1 | inactive |
| CCCN(CCOc1c(Cl)cc(Cl)cc1Cl)C(=O)n1ccnc1 | inactive |
| N#Cc1c(Cl)c(Cl)c(Cl)c(C#N)c1Cl | inactive |
